HTR5A ag ctr – counter-screen for OPRM1-OPRD1 agonists: human HTR5A agonism; P47898; HTR5A agonist assay, luminescence, cell-based; activation, % at 9.3 µM; 340,000 tested, 0.61% active; AID 504692; in the data active = activation mostly above about 9.5%, no sharp cut-off; inactive = mostly below about 7.6%
OPRM1-OPRD1 inv – mu-delta opioid heterodimer inverse agonism; inhibition, % at 9.3 µM; cell-based MOR-DOR heterodimer luminescence; 340,000 tested, 0.21% active; P35372+P41143; AID 504357; in the data active = inhibition above about 22%, passing the limit was not always enough
HTR5A inv ag – counter-screen for OPRM1-OPRD1 inverse agonists: human HTR5A inverse agonism. inhibition, % at 9.3 µM. P47898. HTR5A cell line, luminescence. 340,000 tested, 0.083% active; in the data active = inhibition mostly above about 23%, no sharp cut-off; inactive = mostly below about 18%
m5-HT2A agonist – mouse HTR2A agonism via beta-arrestin recruitment. P35363. CHO-K1 mHTR2A beta-arrestin complementation, luminescence; percent of 30 µM serotonin response. AID 624169. 360,000 tested, 0.66% active. activation, % at 7.6 µM;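 active = activation above a run cutoff, the mean activation of all tested compounds plus 3 SD, cut at about 14% in these data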
Target sequence (P35363 whole entry, looked up): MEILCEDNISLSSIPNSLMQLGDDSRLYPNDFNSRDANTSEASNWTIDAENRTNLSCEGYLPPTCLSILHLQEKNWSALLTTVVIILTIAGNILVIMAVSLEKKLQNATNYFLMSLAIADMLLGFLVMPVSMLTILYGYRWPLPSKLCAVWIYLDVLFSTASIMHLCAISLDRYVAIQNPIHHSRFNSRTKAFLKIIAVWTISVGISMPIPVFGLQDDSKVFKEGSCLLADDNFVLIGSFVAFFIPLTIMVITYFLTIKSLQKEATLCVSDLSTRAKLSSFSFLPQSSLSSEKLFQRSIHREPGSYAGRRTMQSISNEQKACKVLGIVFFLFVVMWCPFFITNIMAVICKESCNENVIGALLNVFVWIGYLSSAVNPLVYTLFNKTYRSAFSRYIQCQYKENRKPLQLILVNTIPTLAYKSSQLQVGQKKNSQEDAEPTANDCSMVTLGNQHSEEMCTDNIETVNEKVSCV
MOR-DOR ag – OPRM1-OPRD1 heterodimerization agonism; activation, % at 9.3 µM; cells, luminescence; 340,000 tested, 0.3% active; AID 504326; in the data active = activation above about 18%
MOR ag counter – activates human mu opioid receptor in HTR2A counterscreen | activation, % at 9.3 µM | 2,300 tested, 5.3% active | shares compounds with m5-HT2A agonist | U2OS OPRM1 beta-arrestin PathHunter, luminescence; DMSO 0%, DAMGO 9.3 µM 100%;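 active = mean activation above the mean of DMSO-only wells plus 3 SD, cut at about 0.5% in these data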
HTR2A ag conf – mouse HTR2A agonism confirmed. 2,300 tested, 19% active. shares compounds with m5-HT2A agonist. activation, % at 7.6 µM. CHO-K1 PathHunter beta-arrestin recruitment, luminescence; DMSO 0%, 30 µM serotonin 100%. AID 624381;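 active = mean activation across triplicates above the hit threshold derived in the original primary screen, cut at about 15% in these data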
Each line names hits and unclear results; the compound was inactive in the other large screens (follow-up assays come after a bar, where shown). An excerpt weighted towards active compounds, which were near 1.6% of everything screened.

Cc1ccc(-c2nc3ccc(C)cn3c2CC(=O)N(C)C)cc1	m5-HT2A agonist 29 | MOR ag counter inactive | HTR2A ag conf inactive
CCC1(CC)C(=O)C=CNC1=O	m5-HT2A agonist 40 | MOR ag counter inactive | HTR2A ag conf inactive
COc1ccc(Cl)cc1C(=O)C1CCCN(CCO)C1 (stereo not given)	none
N#Cc1c(/N=C/C2C(=O)NC(=S)NC2=O)sc2c1CCCC2	m5-HT2A agonist 15 | MOR ag counter inactive | HTR2A ag conf 36
CCCN1CCC[C@H](c2cccc(O)c2)C1	m5-HT2A agonist 38 | MOR ag counter inactive | HTR2A ag conf 122
CNCC(=O)c1ccc(O)c(O)c1	m5-HT2A agonist 31 (no result: HTR5A ag ctr, OPRM1-OPRD1 inv, HTR5A inv ag, MOR-DOR ag) | MOR ag counter inactive | HTR2A ag conf 90
O=C(Cc1c(-c2ccccc2)nc2ccc(Br)cn12)N1CCCC1	none (no result: HTR5A ag ctr, OPRM1-OPRD1 inv, HTR5A inv ag, MOR-DOR ag)
O=C(c1ccc(-c2ccccc2)c(F)c1)C1CCCN(CCO)C1 (stereo not given)	none
O=[N+]([O-])c1ccc(N2CCCNCC2)c2ncccc12	m5-HT2A agonist 38 | MOR ag counter inactive | HTR2A ag conf 22
O=C(O)c1nn(Cc2ccc(Cl)cc2)c2ccccc12	m5-HT2A agonist 15 (no result: HTR5A ag ctr, OPRM1-OPRD1 inv, HTR5A inv ag, MOR-DOR ag) | MOR ag counter inactive | HTR2A ag conf inactive
O=C1NCN(c2ccccc2)C12CCN(C(c1cccc3ccccc13)c1nnnn1-c1ccc3c(c1)OCCO3)CC2 (stereo not given)	none (no result: HTR5A ag ctr, OPRM1-OPRD1 inv, HTR5A inv ag, MOR-DOR ag)
CCN(CC)C(=O)COc1cc(C)cc2oc(=O)c3c(c12)CCCC3	m5-HT2A agonist 14 | MOR ag counter inactive | HTR2A ag conf inactive
O=[N+]([O-])c1ccc(N2CCCCC2)c2ncccc12	none
CC12CCC(O)CC1CCC1C2CCC2(C)C(C(=O)CO)CCC12 (stereo not given)	none (no result: HTR5A ag ctr, OPRM1-OPRD1 inv, HTR5A inv ag, MOR-DOR ag)
CCC1(CC(C)C)C(=O)NC(=S)NC1=O	none
c1ccc2oc(-c3ccc4c(c3)CNCc3cnnn3-4)cc2c1	none (no result: HTR5A ag ctr, OPRM1-OPRD1 inv, HTR5A inv ag, MOR-DOR ag)
O=C(O)c1nn(Cc2ccc(Cl)cc2Cl)c2ccccc12	none
Cc1cccc(CNCCc2c[nH]c3ccccc23)c1	m5-HT2A agonist 33 | MOR ag counter inactive | HTR2A ag conf 15
Cc1cc(OCC(=O)OC(C)(C)C)c2c3c(c(=O)oc2c1)CCC3	none
CCCN1CCC[C@@H](c2cccc(O)c2)C1	m5-HT2A agonist 23 | MOR ag counter inactive | HTR2A ag conf 64
C[C@@H](N)Cc1cnc[nH]1	m5-HT2A agonist 15 | MOR ag counter inactive | HTR2A ag conf inactive
O=C1NCN(c2ccccc2)C12CCN(C(c1nnnn1C1CCCCC1)C1CC1)CC2 (stereo not given)	none (no result: HTR5A ag ctr, OPRM1-OPRD1 inv, HTR5A inv ag, MOR-DOR ag)
Fc1cccc(CNCCc2c[nH]c3ccccc23)c1	m5-HT2A agonist 35 | MOR ag counter inactive | HTR2A ag conf 39
OC(CCNCCc1c[nH]c2ccccc12)C(F)(F)Cl (stereo not given)	none
O=C(c1cc(Cl)cc(Cl)c1)N1Cc2ccccc2-n2nncc2C1	none (no result: HTR5A ag ctr, OPRM1-OPRD1 inv, HTR5A inv ag, MOR-DOR ag)

Bioassay records as filed in PubChem.
